Inconclusive results are not listed. More than one record can exist for a structure, and the calls need not agree. The source made the active and inactive calls. Unless noted, calls follow the shape of the dose curve; as a rule, active = well fitted curve in the direction sought with a large enough effect in the repeat runs; inconclusive = weak or mixed curves; inactive = no such curve, though single readings can be large; an effect the other way counts as inactive or inconclusive.
What was measured:
[1] = qHTS assay to test for compound auto fluorescence at 535 nm (green) in HEK293 cells (AID 720680)
[2] = qHTS assay to test for compound auto fluorescence at 460 nm (blue) in HEK293 cell free culture (AID 720681)
How it was run: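 Blue fluorescence (Ex 405/Em 460 nm, triamterene-equivalent) was read immediately after pin transfer of compound or DMSO into medium (DMEM, 10% FBS) without cells.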

[3] = qHTS assay to test for compound auto fluorescence at 535 nm (green) in HEK293 cell free culture (AID 720682)
How it was run: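 Measurement is a direct plate read of green fluorescence (485 nm in, 535 nm out) after compound addition to serum-supplemented DMEM lacking cells, with fluorescein used to express intensities.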

[4] = qHTS assay to test for compound auto fluorescence at 590 nm (red) in HEK293 cell free culture (AID 720683)
How it was run: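 Red-channel autofluorescence of compounds in culture medium (DMEM, 10% FBS), no cells, measured at 540/590 nm. Rose Bengal sodium is the reference fluorophore for equivalence.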

[5] = qHTS assay to test for compound auto fluorescence at 590 nm (red) in HepG2 cell free culture (AID 720684)
How it was run: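 Cell-free; medium MEM + 10% FBS; compound or DMSO added by pintool; read Ex 540/Em 590 nm; Rose Bengal sodium as red reference fluorophore.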

[6] = qHTS assay to test for compound auto fluorescence at 535 nm (green) in HepG2 cell free culture (AID 720686)
[7] = qHTS assay to test for compound auto fluorescence at 460 nm (blue) in HepG2 cells (AID 720687)
How it was run: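 Blue-channel autofluorescence (Ex/Em 405/460 nm, triamterene-equivalent) was measured after 1 hr compound exposure at 37 C, 5% CO2. Cells were HepG2, plated overnight at 37 C in MEM plus 10% FBS.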

[8] = biological target: Glucocorticoid receptor (Homo sapiens) (UniProt P04150); test: qHTS assay to identify small molecule agonists of the glucocorticoid receptor (GR) signaling pathway (AID 720691; active = well fitted activation curve with a large enough effect in the signal ratio in the repeat runs, not every such curve was filed as active; the % refers to the signal ratio)
Sequence of Glucocorticoid receptor (Homo sapiens) (P04150 whole entry, looked up): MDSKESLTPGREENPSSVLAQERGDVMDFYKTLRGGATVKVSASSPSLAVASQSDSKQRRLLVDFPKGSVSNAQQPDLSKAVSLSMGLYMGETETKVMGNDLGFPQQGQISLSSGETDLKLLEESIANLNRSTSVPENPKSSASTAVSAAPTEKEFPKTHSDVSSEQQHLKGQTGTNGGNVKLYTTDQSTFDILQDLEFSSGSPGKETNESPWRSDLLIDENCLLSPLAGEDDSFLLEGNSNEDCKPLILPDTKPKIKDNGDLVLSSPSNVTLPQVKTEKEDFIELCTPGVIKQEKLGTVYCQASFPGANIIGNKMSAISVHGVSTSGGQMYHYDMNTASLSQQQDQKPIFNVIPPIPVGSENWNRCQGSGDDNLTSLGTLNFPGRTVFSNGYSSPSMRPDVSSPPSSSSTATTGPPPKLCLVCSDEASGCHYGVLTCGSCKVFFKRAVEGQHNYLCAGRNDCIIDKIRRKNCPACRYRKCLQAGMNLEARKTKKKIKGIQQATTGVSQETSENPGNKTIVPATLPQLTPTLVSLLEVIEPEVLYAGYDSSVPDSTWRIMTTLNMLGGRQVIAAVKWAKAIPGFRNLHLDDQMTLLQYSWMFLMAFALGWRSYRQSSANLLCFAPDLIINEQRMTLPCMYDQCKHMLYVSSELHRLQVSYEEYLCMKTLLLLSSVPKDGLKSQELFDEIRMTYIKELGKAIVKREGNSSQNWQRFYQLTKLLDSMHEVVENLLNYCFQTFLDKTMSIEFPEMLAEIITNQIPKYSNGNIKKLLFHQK
How it was run: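 A HeLa cervical cancer line expressing GR and a glucocorticoid response element-driven beta-lactamase gene is treated with compounds for 18 h; LiveBLAzer B/G FRET substrate is then applied and fluorescence read.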

[9] = biological target: Glucocorticoid receptor (Homo sapiens) (UniProt P04150); test: qHTS assay to identify small molecule antagonists of the glucocorticoid receptor (GR) signaling pathway (AID 720692; active = well fitted inhibition curve with a large enough effect in the signal ratio in the repeat runs, not every such curve was filed as active; the % refers to the signal ratio)
How it was run: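 GRE-bla HeLa line, dex-stimulated (5 nM final). Compound exposure 18 h, 37 C. Beta-lactamase FRET read after 2 h RT substrate.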

[10] = qHTS assay to identify small molecule antagonists of the glucocorticoid receptor (GR) signaling pathway - cell viability counter screen (AID 720693); also: nearly all actives have a fitted effect of over 55% in size
[11] = qHTS assay for identifying genotoxic compounds that show differential cytotoxicity against isogenic chicken DT40 cell lines with known DNA damage response pathways - wild type cell line (AID 743012); also: nearly all actives have a fitted effect of over 60% in size
How it was run: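 300 wt DT40 cells/well; cpd (DMSO) pintool-transferred after ~0.5 h at 37 C/5% CO2; 40 h incubation; CellTiter-Glo added, 30 min RT; luminescence read.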

[12] = qHTS assay for identifying genotoxic compounds that show differential cytotoxicity against isogenic chicken DT40 cell lines with known DNA damage response pathways - Rev3 mutant cell line (AID 743014); also: nearly all actives have a fitted effect of over 55% in size
[13] = qHTS assay to identify small molecule antagonists of the androgen receptor (AR) signaling pathway using the MDA cell line - cell viability counter screen (AID 743041; also: nearly all actives have a fitted effect of over 45% in size)
How it was run: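 Viability read by CellTiter-Fluor fluorescence in the same wells as the antagonist screen, added after 15.5 h of a 16 h, 37C exposure. Human breast carcinoma MDA-kb2 AR-luc cells, compounds co-dosed with agonist R1881.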

[14] = qHTS assay for identifying genotoxic compounds that show differential cytotoxicity against isogenic chicken DT40 cell lines with known DNA damage response pathways - Rad54/Ku70 mutant cell line (AID 743015); also: nearly all actives have a fitted effect of over 60% in size; also: potency is read from the fitted curve at half-maximal effect
[15] = qHTS assay to identify small molecule antagonists of the androgen receptor (AR) signaling pathway - cell viability counter screen (AID 743033; also: nearly all actives have a fitted effect of over 45% in size)
[16] = biological target: Androgen receptor (Homo sapiens) (UniProt P10275); test: qHTS assay to identify small molecule antagonists of the androgen receptor (AR) signaling pathway (AID 743035; active = well fitted inhibition curve with a large enough effect in the signal ratio in the repeat runs, not every such curve was filed as active; the % refers to the signal ratio)
Sequence of Androgen receptor (Homo sapiens) (P10275 whole entry, looked up): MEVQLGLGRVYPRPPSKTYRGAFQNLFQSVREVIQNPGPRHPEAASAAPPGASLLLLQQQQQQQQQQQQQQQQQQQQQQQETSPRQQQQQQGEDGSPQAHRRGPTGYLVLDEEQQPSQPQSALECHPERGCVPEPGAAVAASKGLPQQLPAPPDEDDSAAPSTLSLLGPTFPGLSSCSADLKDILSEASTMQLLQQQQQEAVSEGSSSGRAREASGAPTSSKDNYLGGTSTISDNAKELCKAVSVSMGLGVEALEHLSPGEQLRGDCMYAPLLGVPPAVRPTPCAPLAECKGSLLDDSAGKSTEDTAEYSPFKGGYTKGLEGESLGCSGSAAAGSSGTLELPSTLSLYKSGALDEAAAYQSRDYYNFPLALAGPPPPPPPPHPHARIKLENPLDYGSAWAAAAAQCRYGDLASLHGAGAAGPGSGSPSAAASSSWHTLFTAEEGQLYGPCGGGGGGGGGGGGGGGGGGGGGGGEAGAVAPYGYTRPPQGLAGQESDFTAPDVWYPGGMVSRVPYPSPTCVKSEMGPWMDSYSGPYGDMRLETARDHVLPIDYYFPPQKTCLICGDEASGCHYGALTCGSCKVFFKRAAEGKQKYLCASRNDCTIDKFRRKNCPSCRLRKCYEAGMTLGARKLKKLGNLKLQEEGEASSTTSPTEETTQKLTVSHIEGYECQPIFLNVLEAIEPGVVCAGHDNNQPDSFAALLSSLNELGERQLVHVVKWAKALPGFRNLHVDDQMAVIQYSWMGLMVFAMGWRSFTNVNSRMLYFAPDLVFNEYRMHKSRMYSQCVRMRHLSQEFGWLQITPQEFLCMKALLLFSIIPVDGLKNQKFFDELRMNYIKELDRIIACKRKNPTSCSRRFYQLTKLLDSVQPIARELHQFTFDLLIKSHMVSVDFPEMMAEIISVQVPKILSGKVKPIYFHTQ
How it was run: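 In this cell-based reporter screen, compounds were tested in concentration series against R1881-activated HEK293 cells expressing beta-lactamase under UAS control; after 16 h at 37C, FRET substrate was added and fluorescence read 2 h later.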

[17] = biological target: Androgen receptor (Homo sapiens) (UniProt P10275); test: qHTS assay to identify small molecule agonists of the androgen receptor (AR) signaling pathway using the MDA cell line (AID 743040; also: nearly all actives have a fitted effect of over 20% in size)
How it was run: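 Luciferase agonist assay: 16 h compound exposure at 37C without CO2 in MDA-kb2 AR-luc cells, whose MMTV promoter responds to both AR and GR. Luminescence measured after 30 min room-temperature incubation with ONE-Glo.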

[18] = biological target: Androgen receptor (Homo sapiens) (UniProt P10275); test: qHTS assay to identify small molecule antagonists of the androgen receptor (AR) signaling pathway using the MDA cell line (AID 743042; also: nearly all actives have a fitted effect of over 55% in size)
How it was run: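 Antagonist mode: compounds plus R1881 agonist added to MDA-kb2 AR-luc cells, incubated 16 h at 37C. Luciferase reporter luminescence quantified, with multiplexed CellTiter-Fluor readout for cell viability.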

[19] = qHTS assay to test for compound auto fluorescence at 460 nm (blue) in HepG2 cell free culture (AID 720685)
How it was run: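 Cell-free plates of MEM plus 10% FBS received 23 nL compound or DMSO vehicle; blue-channel (405/460 nm) intensity scored against triamterene as reference fluorophore.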

[20] = biological target: Androgen receptor (Homo sapiens) (UniProt P10275); test: qHTS assay to identify small molecule agonists of the androgen receptor (AR) signaling pathway (AID 743036; active = well fitted activation curve with a large enough effect in the signal ratio in the repeat runs, with a control signal flat, not every such curve was filed as active; the % refers to the signal ratio)
How it was run: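 Beta-lactamase under UAS control, stably integrated in HEK293 GripTite cells, reports receptor activation. After 16 h compound treatment, cells received FRET substrate for 2 h at room temperature before fluorescence reading.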
% is scaled to controls: 0 for no effect and ±100 for the full control effect.

C[C@@H](O)[C@H]1C(=O)N2C(C(=O)O)=C(SCCN=CN)C[C@H]12
inactive: fluorescence, % of fluorescein [1] 0.0698% [at 18.6 µM] | fluorescence, % of fluorescent control [2] 1.12% [at 18.6 µM] | activity change [3] -0.0504% [at 18.6 µM] | fluorescence, % of fluorescent control [4] -0.0922% [at 18.6 µM] | fluorescence, % of Rose Bengal [5] 0.208% [at 18.6 µM] | fluorescence, % of fluorescein control [6] 0.0651% [at 18.6 µM] | fluorescence, % of fluorescent control [7] 0.982% [at 18.6 µM] | Potency [8] | outcome [9] | outcome [10] | Potency [11] | Potency [12] | Potency [13]

CC1=C(C(=O)O)N2C(=O)[C@@H](NC(=O)[C@H](N)c3ccc(O)cc3)[C@H]2SC1
inactive: fluorescence, % of fluorescein [1] 0.159% [at 18.6 µM] | fluorescence, % of fluorescent control [2] 0.558% [at 18.6 µM] | activity change [3] 0.0539% [at 18.6 µM] | fluorescence, % of fluorescent control [4] -0.034% [at 18.6 µM] | fluorescence, % of Rose Bengal [5] -0.146% [at 18.6 µM] | fluorescence, % of fluorescein control [6] 0.179% [at 18.6 µM] | fluorescence, % of fluorescent control [7] 0.189% [at 18.6 µM] | Potency [8] | outcome [9] | outcome [10] | Potency [11] | Potency [12] | Potency [14] | Potency [15] | Potency [13]

CN1CCN(CC(=O)N2c3ccccc3C(=O)Nc3cccnc32)CC1
inactive: outcome [1] | outcome [2] | outcome [3] | outcome [4] | outcome [5] | outcome [6] | outcome [7] | Potency [8] | Potency [11] | Potency [12] | Potency [13]

CCCOC(OCCC)OCCC
inactive: outcome [1] | outcome [2] | outcome [3] | outcome [4] | outcome [5] | outcome [6] | outcome [7] | Potency [8] | outcome [9] | Potency [11] | Potency [12] | Potency [15] | Potency [13]

Cc1ccsc1/C=C/C1=NCCCN1C
inactive: fluorescence, % of fluorescein [1] 0.007% [at 18.6 µM] | fluorescence, % of fluorescent control [2] -0.0198% [at 18.6 µM] | activity change [3] 0.0151% [at 18.6 µM] | fluorescence, % of fluorescent control [4] -0.0392% [at 18.6 µM] | fluorescence, % of Rose Bengal [5] -0.469% [at 18.6 µM] | fluorescence, % of fluorescein control [6] -0.205% [at 18.6 µM] | fluorescence, % of fluorescent control [7] 0.164% [at 18.6 µM] | Potency [8] | outcome [9] | Potency [11] | Potency [12] | Potency [14] | Potency [15] | Potency [13]

CCCCCCOC(=O)CC
inactive: outcome [1] | outcome [2] | outcome [3] | outcome [4] | outcome [5] | outcome [6] | outcome [7] | Potency [8] | outcome [9] | outcome [10] | Potency [11] | Potency [12] | Potency [14] | Potency [15] | Potency [13]

CC1(CO)CN(c2ccccc2)NC1=O (stereo not given)
inactive: outcome [2] | outcome [3] | outcome [4] | outcome [5] | outcome [6] | outcome [7] | Potency [11] | Potency [12] | Potency [14] | Potency [15] | Potency [16] | outcome [17] | Potency [13] | Potency [18]

O=C(NCC(O)CO)c1c(I)c(C(=O)NCC(O)CO)c(I)c(N(CCO)C(=O)CO)c1I (stereo not given)
inactive: fluorescence, % of fluorescent control [2] -0.0567% [at 18.6 µM] | activity change [3] -0.0517% [at 18.6 µM] | fluorescence, % of fluorescent control [4] 0.453% [at 18.6 µM] | fluorescence, % of Rose Bengal [5] 0.343% [at 18.6 µM] | fluorescence, % of fluorescent control [19] -0.1% [at 18.6 µM] | fluorescence, % of fluorescein control [6] -0.0658% [at 18.6 µM] | fluorescence, % of fluorescent control [7] -0.0045% [at 18.6 µM] | Potency [8] | Potency [11] | Potency [13]

O=S(=O)(O)c1cc(O)c2ccc(Nc3ccccc3)cc2c1
inactive: outcome [2] | outcome [3] | outcome [4] | outcome [5] | outcome [19] | outcome [6] | outcome [7] | outcome [10] | Potency [15] | Potency [13]

COc1ccc(OC)c(Cl)c1
inactive: outcome [2] | outcome [3] | outcome [4] | outcome [5] | outcome [19] | outcome [6] | outcome [7] | outcome [10] | Potency [11] | Potency [14] | Potency [15] | outcome [20] | outcome [17] | Potency [13] | Potency [18]

CC(C)(C)c1cc(CCC(=O)NN)cc(C(C)(C)C)c1O
inactive: outcome [2] | outcome [3] | outcome [4] | outcome [5] | outcome [19] | outcome [6] | outcome [7] | Potency [15] | Potency [13]

O=C(OCc1ccccc1)C(=O)OCc1ccccc1
inactive: outcome [2] | outcome [3] | outcome [4] | outcome [5] | outcome [6] | outcome [7] | Potency [8] | outcome [9] | outcome [10] | Potency [11] | Potency [15] | Potency [16] | outcome [20] | outcome [17] | Potency [13] | Potency [18]

O=P(O)(O)OP(=O)(O)O
inactive: outcome [2] | outcome [3] | outcome [4] | outcome [5] | outcome [19] | outcome [6] | outcome [7] | Potency [8] | outcome [9] | outcome [10] | Potency [11] | Potency [13]
11.9 µM (active) and inactive: Potency [14]

Cc1cc2cc3c(C)cc(=O)oc3c(C)c2o1
inactive: fluorescence, % of fluorescent control [2] 1.37% [at 18.6 µM] | activity change [3] -0.0015% [at 18.6 µM] | fluorescence, % of fluorescent control [4] 0.147% [at 18.6 µM] | fluorescence, % of Rose Bengal [5] -0.0947% [at 18.6 µM] | fluorescence, % of fluorescein control [6] -0.0028% [at 18.6 µM] | fluorescence, % of fluorescent control [7] 1.96% [at 18.6 µM] | outcome [10] | Potency [11] | Potency [12] | Potency [14] | Potency [15] | Potency [13]

Source: PubChem BioAssay (Tox21)
